Bioassay records from PubChem.
Avidin bead fluor: green autofluorescence of compounds with avidin beads – biophysical, 488/530 nm, flow cytometry, artefact control, profiling panel. compound fluorescence 488/530 nm; hits give high values. fluorescence (KMESF) at 10 µM. hit rate 0.38% among 220,000; in the data active means fluorescence above about 47
RGS4-Gao reg: modulators of RGS4 binding to Galphao, primary screen, biochemical, multiplexed bead flow cytometry; actives lie on both sides; binding response (% of control), % at 10 µM; hit rate 0.33% among 220,000; in the data active means binding response below about 49% or above about 150%; inactive means in between;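 further: fluorescent Galphao activated with aluminum fluoride binding bead-coupled RGS4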
Target sequence (P09471 whole entry, looked up): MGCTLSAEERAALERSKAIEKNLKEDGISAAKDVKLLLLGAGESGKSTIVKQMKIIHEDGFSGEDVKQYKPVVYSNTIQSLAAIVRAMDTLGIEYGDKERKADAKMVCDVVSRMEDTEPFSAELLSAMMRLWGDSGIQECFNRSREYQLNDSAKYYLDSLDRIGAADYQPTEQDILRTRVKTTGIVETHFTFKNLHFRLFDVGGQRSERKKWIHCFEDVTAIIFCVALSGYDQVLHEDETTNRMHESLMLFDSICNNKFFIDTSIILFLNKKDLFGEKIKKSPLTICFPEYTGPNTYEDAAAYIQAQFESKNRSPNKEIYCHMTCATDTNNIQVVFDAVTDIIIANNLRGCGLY
GSH fluor: compound fluorescence on glutathione beads, profiling panel, artefact control, biophysical, 488/530 nm, flow cytometry | GSH beads flow cytometry, compound fluorescence 488/530 nm; hits give high values | fluorescence (KMESF) at 10 µM | hit rate 0.25% among 190,000; in the data active means fluorescence above about 89;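 further: glutathione beads carrying GST-tagged Bcl family fusion proteins plus one bare bead set; values are compound well signal with DMSO vehicle wells as background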
RGS16-Gao: modulators of RGS16 binding to Galphao, primary screen, biochemical, human proteins, multiplexed bead flow cytometry; bead-based flow cytometry RGS16-Galphao binding, fluorescence; actives lie on both sides; Regulator of G-protein signaling 16 (Homo sapiens) + Guanine nucleotide-binding protein …; hit rate 0.38% among 220,000; AID 1441, 2008; binding response (% of control), % at 10 µM; call rule not given here;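 further: Galphao activated by GDP with aluminum fluoride before binding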
RGS8-Gao reg: RGS8-Galphao binding modulators, primary screen, biochemical, multiplexed bead flow cytometry. AID 1423, 2008. hit rate 0.34% among 220,000. actives lie on both sides. Guanine nucleotide-binding protein G(o) subunit alpha (Homo sapiens), P09471. response (percent of control binding), % at 10 µM; in the data active means response below about 60% or above about 140%; inactive means in between;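 further: Galphao activated as the GDP aluminium fluoride complex binding bead-coupled RGS8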
RGS7-Gao reg: RGS7-Galphao binding modulators, primary screen, biochemical, multiplexed bead flow cytometry. actives lie on both sides. binding response (% of control), % at 10 µM. hit rate 0.35% among 220,000; in the data active means binding response below about 49% or above about 150%; inconclusive means no clear call, values can overlap the other calls; inactive means in between;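 further: fluorescent Galphao held in activated GDP-AlF4 state binding bead-coupled RGS7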
An asterisk follows results filed as active; ? = inconclusive; . = no result shown; [ ] = dose if it differs, or a comment. The list is not random: actives were taken first. Their share in the collection is about 1.2%.

SMILES | Avidin bead fluor | RGS4-Gao reg | GSH fluor | RGS16-Gao | RGS8-Gao reg | RGS7-Gao reg
COc1ccc(N=C2S/C(=C\c3ccc(N4CCOCC4)o3)C(=O)N2CCc2c[nH]c3ccccc23)cc1 | 23 | 99 | 113* | 97 | 91 | 96
COc1ccc(OCCSc2nnc(-c3ccccc3)n2N)cc1 | 63* | 104 | 28 | 101 | 99 | 118
CCOC(=O)c1[nH]c2ccc(OC)cc2c1NC(C)=O | 62* | 106 | 15 | 102 | 101 | 121
Cc1ccnc2nc(C(=O)NC3=NCCS3)nn12 | 26 | 107 | 11 | 110 | 105 | 104
CNC(=S)N1N=C(c2ccc(Br)cc2)CC1c1ccc(Br)cc1 (stereo not drawn) | 48* | 98 | 23 | 93 | 97 | 104
Cc1cc(-c2nnc(SCC(=O)Nc3nccs3)o2)no1 | 9 | 102 | . | 100 | 102 | ?
CC(=O)c1c(C)oc2ccc(NS(=O)(=O)c3cccs3)cc12 | 122* | 82 | 13 | 5 | 69 | 76
O=C(COC(=O)C1CC(=O)N(Cc2ccccc2)C1)Nc1ccc(Cl)cc1F (stereo not drawn) | 11 | 102 | 26 | 99 | 100 | 101
COc1ccc(OC)c(-c2c3cc(O)c(=O)cc-3oc3cc(O)c(O)cc23)c1 | -3 | 39* | 274* | 17* | 36* | 4.7*
CN(C)/C=C/C(=O)c1ccc(Cl)c([N+](=O)[O-])c1 | 11 | 101 | 17 | 101 | 101 | ?
CC(C)NC(=O)COC(=O)c1ccc(Oc2ccccc2)cc1 | 9 | 104 | 265* | 109 | 109 | 104
CSc1ccc(Cl)c(C(=O)NCc2ccco2)c1 | 3 | 95 | 250* | 60 | 98 | 103
Cc1nc2sc(C(c3ccccc3)N3CCN(C(=O)c4ccco4)CC3)c(O)n2n1 (stereo not drawn) | 7 | 101 | 71 | 102 | 102 | 103
CCNc1nc(NCC)nc(OCCOC(C)=O)n1 | 5 | 93 | 132* | 67 | 88 | 97
CC(=O)Nc1ccc(NC(=O)c2cccc3c2-c2ccccc2C3=O)cc1 | 99* | 109 | 8 | 115 | 107 | 140
O=C1Nc2ccccc2N(O)N1c1ccc(S(=O)(=O)Nc2ccccn2)cc1 | 64* | 115 | 32 | 119 | 113 | 128
O=c1[nH]c(C2CCCN(S(=O)(=O)c3ccc(F)cc3)C2)nc2c1nnn2Cc1ccccc1 (stereo not drawn) | 10 | 106 | 14 | 106 | 103 | 105
CCCCC(=O)NC(=S)Nc1nnn(CCC)n1 | 5 | 99 | 7 | 84 | 94 | 96
CC(=O)Nc1nonc1-c1nc2ccccc2n1CC1CC1 | 57* | 101 | 13 | 80 | 92 | 117
S=C(Nc1ccccc1Cl)N1CCN(Cc2ccccc2)CC1 | 6 | 109 | 12 | 113 | 107 | 110
CC(C)Cc1ccc(/C=C/C(=O)NC2CC2)cc1 | 2 | 104 | 6 | 106 | 102 | 101
COc1ccc(NC(=O)CSc2nc(-c3ccc(C)cc3)cc(C(F)(F)F)c2C#N)cc1 | 29 | 93 | 8 | 96 | 94 | 99
CCOC(=O)C(C)n1cnc2c(nnn2Cc2ccc(C)cc2)c1=O (stereo not drawn) | 49* | 103 | 27 | 100 | 98 | 112
COc1ccc2ccccc2c1CN1CCCC(CO)C1 (stereo not drawn) | 57* | 101 | 18 | 102 | 100 | 113
O=c1[nH]c2ccccc2n2c(=S)[nH]nc12 | 2 | 91 | . | 93 | 96 | ?
CC1(C)CC(=O)C(C=NCCN2CCN(C(=O)CCl)CC2)=C(O)C1 | 3 | 101 | . | 101 | 101 | ?
CCN(CC)c1ccc(N=Cc2ccccc2[N+](=O)[O-])cc1 | 2 | 93 | 9 | 58 | 84 | 95
COc1ccc(C2C(C(=O)NC(C)C)c3ccccc3C(=O)N2C)cc1OC (stereo not drawn) | 54* | 110 | 48 | 86 | 97 | 118
Cc1ccc(C)c(C(=O)COC(=O)c2cc(Cl)nc3ccccc23)c1 | 1 | 96 | 5 | 91 | 96 | 95
